Shown are actives, neighbours in structure and some others; about 4% of the full set was active somewhere.
TRPM1 prom inh: reduces MITF-dependent TRPM1 promoter luciferase signal | SK-MEL-5 TRPM1 promoter luciferase, 24 h | inhibition, % at 12.5 µM | actives 0.83% (n = 330,000) | AID 488899;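 active means mean inhibition across replicates of 60% or more, whatever share of single replicates reaches that level; inconclusive means some that reach 60%, reason not given; inactive means mean inhibition across replicates below 60%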
MITF act: activators of MITF-driven TRPM1 promoter activity in SK-MEL-5 cells. SK-MEL-5 TRPM1-promoter luciferase, 24 h; % of positive control, neutral wells = 0. activation, % at 12.5 µM. actives 0.75% (n = 300,000);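 active means mean activation of at least 80% with every replicate also reaching 80%; inconclusive means mean reaches 80% but some replicate falls short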;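 further: 0% = neutral control wells and 100% = parthenolide positive control wells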
Wnt act: activates Wnt/beta-catenin signaling in a reporter cell assay; activation, % at 9.35 µM; actives 1.2% (n = 300,000); activator, plate reader; in the data active means activation above about 30%, passing the limit was not always enough; inconclusive means no clear call, values can overlap the other calls;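 further: 0% = neutral control wells and 100% = positive control wells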
esBAF inh: SWI/SNF esBAF complex inhibition | actives 2% (n = 350,000) | reporter increase, % at 12.5 µM | AID 602393 | mouse ES cells, Bmi1-luciferase knock-in reporter, 24 h; 100% = twice the neutral-well signal; in the data active means activation above about 40%; inconclusive means no clear call, values can overlap the other calls;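 further: 0% = median of the plate's neutral control wells and 100% = double that signal; a rise in the Bmi1 reporter signal indicates esBAF inhibition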
LMP1 NFkB inh: reduces LMP1-driven NF-kappaB luciferase signal; inhibition, % at 12.5 µM; AID 504558; actives 0.69% (n = 350,000); LMP1-induced NF-kappaB luciferase reporter cells, luminescence; in the data active means inhibition above about 41%; inconclusive means no clear call, values can overlap the other calls;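 further: 0% = neutral control wells and 100% = reference inhibitor control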
C2C12 statin: suppression of simvastatin myotoxicity. C2C12 myotubes + simvastatin, ATP luminescence, 48 h; scaled: DMSO 0, geranylgeraniol control 100. AID 602340. actives 0.78% (n = 330,000). rescue of ATP level, % at 7.49 µM;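 active means mean ATP rescue above about 67%, or every replicate alone reaching that limit, limit read from the data, passing the limit was not always enough; inconclusive means no clear call, values can overlap the other calls; inactive means mean under the limit and some replicate under it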;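 further: myotubes were challenged with 10 µM simvastatin during compound exposure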
An asterisk follows results filed as active; ? = inconclusive; · = not tested or not shown.

SMILES | TRPM1 prom inh | MITF act | Wnt act | esBAF inh | LMP1 NFkB inh | C2C12 statin
C[C@@H]1CN([C@@H](C)CO)C(=O)Cc2cc(NC(=O)Nc3ccc(C(F)(F)F)cc3)ccc2O[C@H]1CN(C)S(=O)(=O)c1cccs1 | · | · | · | 2 | · | -22
Cc1ccc(S(C)(=O)=NC(=O)NC(=O)c2c(F)cccc2Cl)cc1 (stereo not drawn) | -18 | -14 | -2 | · | 8 | ·
O=C(CN1CCOCC1)N1CC[C@@H]2[C@@H](CO)Nc3ccc(-c4ccccc4F)cc3[C@@H]21 | · | · | · | 4 | · | -4
CC(=O)c1ccc(-c2nc3ccccc3n2C)o1 | -26 | 27 | · | 55* | -4 | -13
Cc1ccc(S(=O)(=O)Nc2ccc3c(c2)CC(=O)N([C@H](C)CO)C[C@@H](C)[C@@H](CN(C)C)O3)cc1 | · | · | · | 3 | · | 4
Cc1ccc(C2NC(=O)c3c(sc(C)c3C)N2)c(O)c1 (stereo not drawn) | -24 | 25 | 8 | 98* | -48 | 6
CCCc1cnc(N2CCN(C(=S)NC)CC2)nc1 | -57 | · | 40* | 37 | -29 | 7
O=C(Nc1ccc(N2CCN(C(=O)c3ccc(Cl)cc3)CC2)cc1)c1ccc2c(c1)OCCO2 | 73* | -73 | 8 | -10 | 25 | ·
Cc1ccc(C(=O)N=c2sccn2C)cc1S(=O)(=O)N1CCOCC1 | -104 | 99* | 9 | 63* | -2 | -5
CCOC(=O)[C@H]1[C@H]2COc3ccc(C)cc3[C@@H]2N2C(=O)CN(Cc3ccc(OC)cc3)C(=O)[C@@]12C | -3 | 5 | 0 | -4 | 45* | -4
O=C(N=Nc1c(O)n(Cc2ccccc2)c2ccccc12)c1cc2ccccc2cc1O | -85 | 89* | -1 | · | -29 | ·
CCOc1cc(/C=N\NC(N)=O)cc(Br)c1OC(C)C | -1 | 2 | · | · | 4 | ·
CCC(=O)Nc1cc2nn(-c3ccc(C)cc3)nc2cc1C | 60 | -58 | 0 | -73 | 63* | -1
CC(=O)O[C@@H]1[C@H]2[C@@H](C[C@@H](C)[C@@H]3C=CC(=O)[C@@]13C)OC(=O)[C@@H]2C | 2 | 3 | -1 | 25 | 5 | 115*
O=S(c1ccc2ccccc2c1)c1cnns1 (stereo not drawn) | 26 | -25 | · | 36 | -10 | 124*
CCN1CCN(c2ccc(NC(=O)c3ccco3)cc2Cl)CC1 | -58 | 63 | 15 | 36 | -18 | -1
Cc1noc(C)c1NC(=O)N(C)C[C@@H]1Oc2ccc(NC(=O)CCC(F)(F)F)cc2CC(=O)N([C@H](C)CO)C[C@@H]1C | · | · | · | -6 | · | 0
COc1ccc2nc(Nc3nc(CSc4ccc(C)cc4)cc(=O)[nH]3)nc(C)c2c1 | -19 | 17 | -2 | 29* | -24 | ·
COC(=O)C(C)Oc1ccc2cc(-c3ccccc3)c(=O)oc2c1 (stereo not drawn) | -7 | 13 | 1 | 9 | 11 | 10
COc1ccc(C(=O)COc2ccccc2C#N)cc1 | -50 | · | 46* | · | -34 | ·
COc1cc(NC(=O)c2cc3ccccc3cc2O)c(OC)cc1Cl | 29 | -34 | -14 | -18 | 9 | -174
Cc1ccccc1C(=O)N1CCC(C(=O)O)CC1 | 3 | -4 | · | -4 | -3 | 7
COC(=O)CNc1c(-c2ccccc2)nc2ccc(Br)cn12 | -40 | · | · | 50* | 9 | ·
CCOc1ccc(CC2c3cc(OCC)c(OCC)cc3CCN2C(=O)CN2CCN(C)CC2)cc1OCC (stereo not drawn) | -8 | · | -1 | -4 | 4 | ·
O=C(O)c1ccc(-n2ncc3c2/C(=C/c2cccc([N+](=O)[O-])c2)CC3)cc1 | -136 | 138* | ? | · | -19 | ·
SMILES | TRPM1 prom inh | MITF act | Wnt act | esBAF inh | LMP1 NFkB inh | C2C12 statin
CCc1ccc(N(CC(=O)NC(C)C)C(=O)CCC(=O)Nc2ccccn2)cc1 | 3 | · | 0 | -2 | -19 | -6
O=C(c1nnsc1S(=O)(=O)c1ccc(Cl)cc1)N1CCOCC1 | 73* | -72 | -1 | · | 39 | ·
Cc1cc(C)n(CC(=O)N2N=C(C(F)F)CC2(O)C(F)F)n1 (stereo not drawn) | 1 | 1 | · | · | -5 | ·
Cc1cc(C(=O)CN2C(=O)c3ccccc3S2(=O)=O)c(C)n1CC1CCCO1 (stereo not drawn) | 83* | · | · | -85 | 80* | 10
Cc1cc(C)cc(C(=O)Nc2cccnc2Cl)c1 | -1 | -1 | 0 | -5 | 6 | -1
Cc1csc(NC(=O)CCCc2cccs2)n1 | -37 | 37 | 0 | ? | 0 | 2

Assay outcomes (PubChem BioAssay)
